Residue numbers refer to the chain shown, from its start.

One experiment concerns the target T1, SALL4 ZFC4 R900W (HT-SELEX) (Mus musculus, UniProt Q8BX22 870-940, R900W).
T1 sequence: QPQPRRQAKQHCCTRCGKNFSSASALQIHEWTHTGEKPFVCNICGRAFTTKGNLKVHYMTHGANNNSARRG
Put plainly: HT-SELEX; high values mean tight binding. The settings on record: protein: recombinant; vector His6-GST; dsDNA, one strand shown. The method, boiled down:
(§1)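 Purified recombinant mouse SALL4 zinc finger cluster 4 (residues 870–940, 1 µg) was incubated with library DNA (1.5 µg first cycle, 200 ng later) in 100 µl buffer (10 mM Tris–HCl pH 7.5, 50 mM NaCl, poly(dI-dC), DTT) for 10 min at room temperature. Ni2+ bead-captured complexes were washed, PCR-amplified and reselected for up to 6 cycles, in triplicate, then MiSeq-sequenced and scanned for 6-mers. Binding signal is each canonical k-mer's read fraction as fold change versus the initial random library.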
For CACAGC, the binding signal is 0.324 ± 0.0122 fold-change vs cycle 0.
As to ATCCGC, the binding signal was found to be 0.279 ± 0.016 fold-change vs cycle 0.
The same measure, in the same setting: the value for GCAGAC was 0.369 ± 0.0281 fold-change vs cycle 0.
Regarding ACCGCA, the binding signal was 0.267 ± 0.0189 fold-change vs cycle 0.
The same measure, in the same setting: the value for GCTCCC was 0.239 ± 0.0043 fold-change vs cycle 0.
Still for that read-out and setting: the value for CACCCG was 0.244 ± 0.0244 fold-change vs cycle 0.
Same read-out and setting: the value for ACGCCC was 0.137 ± 0.0108 fold-change vs cycle 0; that for ATGCCC was 0.331 ± 0.00967 fold-change vs cycle 0.
CCAGCG: the binding signal stood at 0.131 ± 0.0133 fold-change vs cycle 0.
For AGACGC, the binding signal turned out to be 0.274 ± 0.0116 fold-change vs cycle 0.
On the same count and under the same terms, the value for CAGGGC was 0.185 ± 0.0225 fold-change vs cycle 0; that for CGGGTC was 0.212 ± 0.0149 fold-change vs cycle 0; that for TCCGCA was 0.269 ± 0.0199 fold-change vs cycle 0.
The same measure, in the same setting: the value for AGCGGC was 0.0644 ± 0.00817 fold-change vs cycle 0; that for GCCTCA was 0.364 ± 0.0186 fold-change vs cycle 0.
In the case of GCGTCC, the binding signal came out at 0.152 ± 0.014 fold-change vs cycle 0.
On the same count and under the same terms, the value for AGCGCC was 0.0655 ± 0.00477 fold-change vs cycle 0; that for AAGCCG was 0.241 ± 0.0209 fold-change vs cycle 0.
As for ATTCTC, the binding signal stood at 1.55 ± 0.0853 fold-change vs cycle 0.
Consider AGGCCC, for which the binding signal is 0.169 ± 0.00192 fold-change vs cycle 0.
In the case of CGCCGC, the binding signal was 0.0234 ± 0.0032 fold-change vs cycle 0.
With GGCCAA, the binding signal is 0.221 ± 0.00964 fold-change vs cycle 0.
As to GCCCGA, the binding signal was 0.125 ± 0.0121 fold-change vs cycle 0.
In the case of GCGTAC, the binding signal amounted to 0.308 ± 0.00417 fold-change vs cycle 0.
On the same count and under the same terms, the value for CCGACG was 0.143 ± 0.00739 fold-change vs cycle 0; that for AGCGCG was 0.0579 ± 0.00565 fold-change vs cycle 0.
Still for that read-out and setting: the value for GCCAAC was 0.279 ± 0.0168 fold-change vs cycle 0.
The same measure, in the same setting: the value for CCCTGC was 0.219 ± 0.0265 fold-change vs cycle 0.
Turning to CGCCGA, the binding signal turned out to be 0.0711 ± 0.00229 fold-change vs cycle 0.
Regarding AGGGGC, the binding signal worked out at 0.195 ± 0.00634 fold-change vs cycle 0.
As to GCATGC, the binding signal amounted to 0.3 ± 0.0114 fold-change vs cycle 0.
Still for that read-out and setting: the value for CCCGAC was 0.183 ± 0.0155 fold-change vs cycle 0.
CGAGCG: the binding signal was found to be 0.115 ± 0.0072 fold-change vs cycle 0.
On the same count and under the same terms, the value for GCGTGA was 0.325 ± 0.00871 fold-change vs cycle 0.
The same measure, in the same setting: the value for CGAGGC was 0.149 ± 0.0127 fold-change vs cycle 0.
Still for that read-out and setting: the value for GCCAGA was 0.289 ± 0.0233 fold-change vs cycle 0; that for CGACAC was 0.316 ± 0.0105 fold-change vs cycle 0.
Regarding CCGGAC, the binding signal was found to be 0.195 ± 0.02 fold-change vs cycle 0.
The same measure, in the same setting: the value for AAGCGC was 0.162 ± 0.0133 fold-change vs cycle 0; that for CCCGGA was 0.231 ± 0.0171 fold-change vs cycle 0.

A further experiment concerns the target T2, SALL4 ZFC4 G921D (HT-SELEX) (Mus musculus, UniProt Q8BX22 870-940, G921D).
T2 sequence: T1 sequence with W31R, G52D
Kind of experiment: HT-SELEX; high values mean tight binding. Particulars: protein: recombinant; vector His6-GST; dsDNA, one strand shown. Put shortly: as §1
On to CACAGC, for which the binding signal worked out at 0.442 ± 0.0707 fold-change vs cycle 0.
As for ATCCGC, the binding signal is 0.426 ± 0.0842 fold-change vs cycle 0.
The same measure, in the same setting: the value for GCAGAC was 0.48 ± 0.0825 fold-change vs cycle 0.
The same measure, in the same setting: the value for ACCGCA was 0.39 ± 0.0525 fold-change vs cycle 0; that for GCTCCC was 0.357 ± 0.0785 fold-change vs cycle 0.
In the case of CACCCG, the binding signal was 0.342 ± 0.0506 fold-change vs cycle 0.
Same read-out and setting: the value for ACGCCC was 0.25 ± 0.0577 fold-change vs cycle 0; that for ATGCCC was 0.475 ± 0.0568 fold-change vs cycle 0.
The same measure, in the same setting: the value for CCAGCG was 0.245 ± 0.0689 fold-change vs cycle 0; that for AGACGC was 0.405 ± 0.0774 fold-change vs cycle 0.
Still for that read-out and setting: the value for CAGGGC was 0.31 ± 0.0787 fold-change vs cycle 0.
With CGGGTC, the binding signal turned out to be 0.342 ± 0.0694 fold-change vs cycle 0.
On the same count and under the same terms, the value for TCCGCA was 0.408 ± 0.0556 fold-change vs cycle 0.
Still for that read-out and setting: the value for AGCGGC was 0.177 ± 0.0591 fold-change vs cycle 0; that for GCCTCA was 0.513 ± 0.0755 fold-change vs cycle 0; that for GCGTCC was 0.258 ± 0.0705 fold-change vs cycle 0.
The same measure, in the same setting: the value for AGCGCC was 0.179 ± 0.0733 fold-change vs cycle 0; that for AAGCCG was 0.357 ± 0.0555 fold-change vs cycle 0; that for ATTCTC was 1.41 ± 0.126 fold-change vs cycle 0.
For the sequence AGGCCC, the binding signal worked out at 0.296 ± 0.0789 fold-change vs cycle 0.
Turning to CGCCGC, the binding signal came out at 0.091 ± 0.0475 fold-change vs cycle 0.
Regarding GGCCAA, the binding signal worked out at 0.358 ± 0.0813 fold-change vs cycle 0.
The same measure, in the same setting: the value for GCCCGA was 0.243 ± 0.0758 fold-change vs cycle 0; that for GCGTAC was 0.455 ± 0.0643 fold-change vs cycle 0; that for CCGACG was 0.255 ± 0.0634 fold-change vs cycle 0.
The same measure, in the same setting: the value for AGCGCG was 0.159 ± 0.0595 fold-change vs cycle 0.
Same read-out and setting: the value for GCCAAC was 0.415 ± 0.0905 fold-change vs cycle 0; that for CCCTGC was 0.323 ± 0.0875 fold-change vs cycle 0.
Consider CGCCGA, for which the binding signal came out at 0.179 ± 0.0757 fold-change vs cycle 0.
Regarding AGGGGC, the binding signal came out at 0.332 ± 0.0629 fold-change vs cycle 0.
As to GCATGC, the binding signal turned out to be 0.437 ± 0.0507 fold-change vs cycle 0.
For CCCGAC, the binding signal is 0.308 ± 0.0677 fold-change vs cycle 0.
For the sequence CGAGCG, the binding signal amounted to 0.24 ± 0.0639 fold-change vs cycle 0.
The same measure, in the same setting: the value for GCGTGA was 0.455 ± 0.056 fold-change vs cycle 0; that for CGAGGC was 0.271 ± 0.0651 fold-change vs cycle 0.
The same measure, in the same setting: the value for GCCAGA was 0.414 ± 0.0657 fold-change vs cycle 0; that for CGACAC was 0.48 ± 0.0742 fold-change vs cycle 0.
Still for that read-out and setting: the value for CCGGAC was 0.305 ± 0.0661 fold-change vs cycle 0; that for AAGCGC was 0.302 ± 0.0877 fold-change vs cycle 0; that for CCCGGA was 0.334 ± 0.0568 fold-change vs cycle 0.
